# Test results from ChEMBL document CHEMBL3988442, “University of Dundee, Small-Polar-MMV Screening Library” (2021).
# Hit rate of the full screen: of about 69,000 compounds, about 1,000 (1.4%) showed an effect of 50% or more. This is one part of a sample in which strong results are shown more often than they occur.
# Tested on: Leishmania donovani
# Experiment: Leishmania intramacrophage assay
# Format: functional, organism-based
# Set-up: scale not given: in the data most compounds retested in dose-response had high values
smiles,measurement,setting,value
NCCc1n[nH]c(=O)n1-c1cccc2ccccc12,Percent Effect,"30.3 µM, […]",-1.188%
COc1ccc2nnc(CCCC(=O)NCc3ccccc3F)n2n1,Percent Effect,"30.3 µM, […]",59.63%
COc1ccc2nnc(CCCC(=O)NCc3ccccc3OC)n2n1,Percent Effect,"30.3 µM, […]",-10.21%
COc1ccc2nnc(CCCC(=O)NCc3ccccc3)n2n1,Percent Effect,"30.3 µM, […]",-8.358%
Cn1nccc1CNC(=O)CCn1nc(C(F)(F)F)cc1C1CC1,Percent Effect,"30.3 µM, […]",-48.51%
Cc1cc(=O)[nH]c(-n2nc(C3CC3)cc2N)n1,Percent Effect,"30.3 µM, […]",77.1%
CCCc1cc(=O)[nH]c(-c2cccc(CN3CCCCCC3)c2)n1,Percent Effect,"30.3 µM, […]",-12.61%
CC(=O)Nc1cc(C2CC2)nn1-c1nc(C)c(C)c(=O)[nH]1,Percent Effect,"30.3 µM, […]",-16.88%
CC(C)c1cc(=O)[nH]c(C(C)(C)N)n1.Cl,Percent Effect,"30.3 µM, […]",-1.615%
Cc1nc(-n2nc(C3CC3)cc2NC(=O)C(C)C)[nH]c(=O)c1C,Percent Effect,"30.3 µM, […]",15.32%
CCCc1cc(=O)[nH]c(-n2nc(-c3cccs3)cc2N)n1,Percent Effect,"30.3 µM, […]",-5.205%
Cc1cc(=O)[nH]c(-n2nc(-c3cccs3)cc2N)n1,Percent Effect,"30.3 µM, […]",-7.901%
CCc1c(C)nc(-n2nc(C3CC3)cc2NC(C)=O)[nH]c1=O,Percent Effect,"30.3 µM, […]",18.69%
Cc1cc(=O)[nH]c(-n2nc(-c3ccccc3)cc2N)n1,Percent Effect,"30.3 µM, […]",15.58%
CC(NC(=O)CCc1nc(C(C)(C)C)no1)c1nnc2n1CCC2 (centres undefined),Percent Effect,"30.3 µM, […]",10.79%
CNC(=O)CCS(=O)(=O)Cc1cc(Cl)c2c(c1)OCCO2,Percent Effect,30 µM,6.265%
O=C(CN1CCC(C(=O)c2cc(F)ccc2F)CC1)NC1CC1,Percent Effect,"30.3 µM, […]",20.49%
CNC(=O)C(NC(=O)CCc1cccc(OC2CCCC2)c1)C(C)C (centres undefined),Percent Effect,"30.3 µM, […]",1.65%
Cc1nsc(C(=O)NCCCc2ccccc2)n1,Percent Effect,"30.3 µM, […]",7.564%
Cc1nc(C2CCCN2C(=O)Cn2cncn2)no1 (centres undefined),Percent Effect,30 µM,21.12%
CCOC(=O)c1sc2ccsc2c1CNC(=O)COC,Percent Effect,30 µM,13.66%
O=C(NCC(O)c1ccoc1)Nc1cccs1 (centres undefined),Percent Effect,"30.3 µM, […]",10.34%
CCC(CC)(CCO)CNC(=O)c1ccon1,Percent Effect,"30.3 µM, […]",7.917%
COCc1ccccc1CNCc1c(C(C)C)nn(C)c1N(C)C,Percent Effect,30 µM,21.29%
CC(C)c1nn(C)c(N(C)C)c1CNCc1ccccc1CN(C)C,Percent Effect,"30 µM, 30.03 µM",50.34%
CC(C)c1nn(C)c(N(C)C)c1CNCc1ccccc1CO.Cl,Percent Effect,30 µM,5.046%
O=C1N(C2CCCCC2)CCCC12CCN(S(=O)(=O)c1cccnc1)C2 (centres undefined),Percent Effect,"30.3 µM, […]",18%
COCCNC(=O)[C@H]1C[C@@H]2CCN(CCc3ccccc3)C[C@H]2O1.O=C(O)C(F)(F)F,Percent Effect,"30.3 µM, […]",57.9%
O=C(NC1CCCC1)[C@@H]1C[C@@H]2CCN(Cc3ccoc3)C[C@H]2O1.O=C(O)C(F)(F)F,Percent Effect,"30.3 µM, […]",62.18%
CC(C)NC(=O)[C@@H]1C[C@@H]2CCN(Cc3ccoc3)C[C@H]2O1.O=C(O)C(F)(F)F,Percent Effect,"30.3 µM, […]",11.62%
O=C(NC1CC1)[C@@H]1C[C@@H]2CCN(Cc3ccoc3)C[C@@H]2O1.O=C(O)C(F)(F)F,Percent Effect,"30.3 µM, […]",29.69%
O=C(NC1CCC1)[C@@H]1C[C@@H]2CCN(CCc3ccccc3)C[C@H]2O1.O=C(O)C(F)(F)F,Percent Effect,"30.3 µM, […]",-19.62%
O=C(NC1CC1)[C@H]1C[C@@H]2CCN(CCc3ccccc3)C[C@H]2O1.O=C(O)C(F)(F)F,Percent Effect,"30 µM, 30.03 µM",7.043%
O=C(NCC1CC1)[C@H]1C[C@@H]2CCN(CCc3ccccc3)C[C@H]2O1.O=C(O)C(F)(F)F,Percent Effect,"30.3 µM, […]",-22.31%
COCCNC(=O)[C@H]1C[C@@H]2CCN(CCc3ccccc3)C[C@@H]2O1.O=C(O)C(F)(F)F,Percent Effect,"30.3 µM, […]",34.91%
CNC(=O)[C@H]1C[C@@H]2CCN(CCc3ccccc3)C[C@@H]2O1.O=C(O)C(F)(F)F,Percent Effect,"30.3 µM, […]",53.78%
CNC(=O)[C@H]1C[C@@H]2CN(Cc3ccccc3)C[C@H]1O2.O=C(O)C(F)(F)F,Percent Effect,"30.3 µM, […]",55.32%
CNC(=O)[C@H]1C[C@@H]2CN(Cc3ccc(C)cc3)C[C@H]1O2.O=C(O)C(F)(F)F,Percent Effect,"30.3 µM, […]",47.12%
CNC(=O)[C@H]1C[C@@H]2CN(Cc3cccc(C)c3)C[C@H]1O2.O=C(O)C(F)(F)F,Percent Effect,"30.3 µM, […]",36.09%
